According to PubChem BioAssay AID651710 (Broad Institute, 2012):
Where “and” joins values, the source holds several entries; their conditions need not be identical. Identical values can stand only once. Screen size: about 360,000 compounds; about 1,600 (0.44%) were called active.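 The calls were made as follows: active = every replicate showing at least 50% inhibition; inconclusive = mean inhibition at least 50% but not in every replicate; inactive = the rest.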 The entries come from a sample that favours actives as a whole. Some compounds were tested as several samples or in several runs, with calls that do not always agree.

What follows are molecules tested against DNA repair protein RAD52 homolog (Homo sapiens) (UniProt P43351) (assay: RAD52 DNA annealing inhibitors, primary screen, biochemical, FRET, single point, set 2 (AID 651710)). Details: recombinant RAD52 DNA annealing, FRET fluorescence; at 18.7 µM; stronger effect = higher value.
Chain of DNA repair protein RAD52 homolog (Homo sapiens) (P43351 whole entry, looked up): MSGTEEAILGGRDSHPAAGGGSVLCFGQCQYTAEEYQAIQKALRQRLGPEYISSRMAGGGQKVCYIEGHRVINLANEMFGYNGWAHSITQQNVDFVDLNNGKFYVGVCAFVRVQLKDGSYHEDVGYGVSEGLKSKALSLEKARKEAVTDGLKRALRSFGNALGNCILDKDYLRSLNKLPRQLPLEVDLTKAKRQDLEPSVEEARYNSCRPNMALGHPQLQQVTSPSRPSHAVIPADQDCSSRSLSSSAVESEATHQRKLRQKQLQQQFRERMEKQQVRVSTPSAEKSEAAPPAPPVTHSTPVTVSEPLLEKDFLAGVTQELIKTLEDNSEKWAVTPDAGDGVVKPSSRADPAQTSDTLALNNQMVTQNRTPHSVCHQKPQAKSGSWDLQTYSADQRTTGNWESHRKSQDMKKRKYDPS
With CC(=O)N(C)C[C@H]1Oc2ncc(C#CC3(O)CCCC3)cc2C(=O)N([C@@H](C)CO)C[C@@H]1C the inhibition was 9.64% (inactive). CN1CCN(c2nc(Nc3ccc(O)cc3)nc3ccccc23)CC1 was tested, and the inhibition was 72.4% (active). COCC#Cc1cnc2c(c1)C(=O)N([C@H](C)CO)C[C@H](C)[C@@H](CN(C)C(=O)Nc1cc(F)ccc1F)O2 was tested, and the inhibition was -15.1% (inactive). For CCOC(=O)c1ccc(NC(=O)C2CC(=O)N(c3ccc4c(c3)OCCO4)C2)cc1 (stereo not drawn), the inhibition was -4.32% (inactive). O=C(Nc1ccc(S(=O)(=O)Nc2nccs2)cc1)c1cc(-c2ccncc2)nc2ccccc12 was tested, and the inhibition was -42.2% (inactive). With C[C@H](CO)N1C[C@H](C)[C@@H](CN(C)Cc2ccc(-c3ccccc3)cc2)Oc2ccc(NC(=O)CCCN(C)C)cc2CC1=O the inhibition was 94% (active). For COc1ccc(NC(=S)SC)cc1OC, the inhibition was -5.52% (inactive). With CC(=O)Nc1cc(-c2cccc(CO)c2)cn2c(-c3cccc(C(F)(F)F)c3)cnc12 the inhibition was -17.3% (inactive). For COc1cccc(NC(=O)Nc2ccc3c(c2)C(=O)N(C)C[C@H](OC)[C@@H](C)CN[C@@H](C)CO3)c1, the inhibition was 45.9% (inactive). For COc1ccc(NC(=O)N(C)C[C@@H]2Oc3ccc(NC(=O)CCC(F)(F)F)cc3C(=O)N([C@@H](C)CO)C[C@H]2C)cc1, the inhibition was -4.28% (inactive). COCC(=O)N(C)C[C@H]1Oc2cc(C#C[C@@H](C)O)ccc2S(=O)(=O)N([C@@H](C)CO)C[C@@H]1C was tested, and the inhibition was -1.74% (inactive). With CN(C)CC(=O)N1[C@@H](C#N)[C@@H](c2ccccc2-c2ccccc2F)[C@@H]1CO the inhibition was -4.36% (inactive). With Cc1c(CCO)sc[n+]1CC(=O)OC12CC3CC(CC(C3)C1)C2 the inhibition was 9.07% (inactive). For CO[C@H]1CN(C)C(=O)c2cc(NC(=O)Nc3ccccc3F)ccc2OC[C@H](C)N(C)C[C@H]1C, the inhibition was 4.64% (inactive). For NCCCNC(=S)NCCCN(Cc1ccc(Cl)cc1)c1ccc(Br)cn1, the inhibition was 95% (active). CC(=O)c1cccc(-c2cnc3c(NC=O)cc(-c4ccc(N5CCN(C)CC5)cc4)cn23)c1 was tested, and the inhibition was 73.8% (active). O=C(Nc1ccccc1)N[C@H]1CC[C@H](CCNC(=O)c2ccccc2F)O[C@H]1CO was tested, and the inhibition was -10.3% (inactive). In the case of Cc1ccc(S(=O)(=O)N2C[C@H](O)COC[C@@H]3O[C@@H](CC(=O)NCC4CCCCC4)CC[C@H]32)cc1, the inhibition was 37.6% (inactive). With COc1ccc2c3c(n(C)c2c1)[C@@H](CO)NCC31CCN(CC2CCCC2)CC1 the inhibition was 37.5% (inactive). For CO[C@H](CN(C)S(=O)(=O)c1ccc(C)cc1)[C@@H](C)CN(Cc1ccccc1Cl)[C@@H](C)CO, the inhibition was -2.08% (inactive). With NC(N)=Nc1nc(-c2ccccc2)c2cc(Cl)ccc2n1 the inhibition was 84.7% (active). COc1ccc(-c2ccc3c(c2)[C@@H]2[C@@H](CCN2C(=O)NC2CCCC2)[C@@H](CO)N3C)cc1 was tested, and the inhibition was -19% (inactive). With CCN(CC)CCC(c1ccc2c(c1)OCO2)c1c(OC)cc(OC)c2c(-c3ccccc3)cc(=O)oc12 (stereo not drawn) the inhibition was 54.9% (active). With Cc1ccc2c(c1)C1CN(C)CCC1N2S(=O)(=O)c1ccc(Oc2ccc([N+](=O)[O-])cc2)cc1 (stereo not drawn) the inhibition was 57.3% (active). For C[C@@H]1CN([C@H](C)CO)C(=O)Cc2cc(N(C)C)ccc2O[C@H]1CN(C)S(C)(=O)=O, the inhibition was -4.07% (inactive). In the case of CCCC#Cc1ccc([C@H]2[C@@H](CO)N3CCCCN(C(=O)c4ccc5c(c4)OCO5)C[C@@H]23)cc1, the inhibition was -42.9% (inactive). In the case of CC=Cc1ccc2n(c1=O)C[C@@H]1[C@@H](CO)[C@H](C(=O)NCC)[C@H]2N1CCC(F)(F)F (mixture of isomers), the inhibition was 75.5% (active). In the case of OC[C@@H]1[C@H](c2ccc(C#Cc3ccccc3)cc2)[C@@H]2CN(Cc3cncnc3)CCCCN12, the inhibition was -7.81% (inactive). For O=C(c1cnccn1)N1CC(=O)N2[C@H](C1)[C@@H](c1ccc(C#CC3CCCCC3)cc1)[C@@H]2CO, the inhibition was 13.7% (inactive). With Cc1cc2oc3ccc(NCCC4CCCN4C)cc3c(=O)c2cc1C (stereo not drawn) the inhibition was 60.4% (active). CC(=O)c1cccc(-c2cnc3c(NC=O)cc(-c4cccc(C(=O)N(C)C)c4)cn23)c1 was tested, and the inhibition was -0.741% (inactive). For COc1ccc(NC(=O)Nc2ccc3c(c2)OC[C@@H](C)NC[C@@H](C)[C@H](OC)CN(C)C3=O)cc1, the inhibition was -1.22% (inactive). With CN(C)C(=O)C[C@@H]1C[C@@H]2c3cc(NC(=O)c4ccc5c(c4)OCO5)ccc3O[C@@H]2[C@H](CO)O1 the inhibition was 5.11% (inactive). With COc1cccc(S(=O)(=O)Nc2ccc3c(c2)[C@@H]2C[C@@H](CC(=O)NCc4ccc(Cl)cc4)O[C@H](CO)[C@@H]2O3)c1 the inhibition was 10.3% (inactive). With N#Cc1ccc(-c2ccc(C3[C@H]4CNC[C@@H]3N4S(=O)(=O)c3ccccc3F)cc2)cc1 (stereo partly drawn) the inhibition was 28.8% (inactive). In the case of CN(CC1CCCO1)S(=O)(=O)c1ccc(C(=O)Nc2ccc([N+](=O)[O-])cc2)cc1 (stereo not drawn), the inhibition was -8.13% (inactive). CC(=O)NCCn1c(SCC(=O)Nc2ccc(C)cc2)nc2ccccc2c1=O was tested, and the inhibition was -11.4% (inactive). In the case of CN(C)C(=O)C[C@H]1CC[C@H](NC(=O)NC2CCCC2)[C@@H](CO)O1, the inhibition was -3.59% (inactive). For O=C(C[C@H]1C=C[C@@H](NC(=O)C2CC2)[C@H](CO)O1)NCC1CC1, the inhibition was 2.9% (inactive). For Cn1cnc(S(=O)(=O)N2CCCCN3[C@H](CO)[C@@H](c4ccc(-c5ccc(F)cc5)cc4)[C@@H]3C2)c1, the inhibition was -27.5% (inactive). CCCc1ccc(OCC(O)CN2CCN(C(=O)OCC)CC2)cc1 (stereo not drawn) was tested, and the inhibition was -8.19% (inactive). For COCC(=O)Nc1ccc2c(c1)OC[C@H](C)NC[C@H](C)[C@H](OC)CN(C)C2=O, the inhibition was -2.26% (inactive). O=S(=O)(c1ccccc1)N1CCCCN2[C@H](C1)[C@H](c1ccc(-c3ccccc3)cc1)[C@@H]2CO was tested, and the inhibition was -26.6% (inactive). With C[C@@H]1CN([C@@H](C)CO)C(=O)c2cc(-c3cccnc3)cnc2O[C@H]1CN(C)Cc1ccc(-c2ccccc2)cc1 the inhibition was 20.1% (inactive). For N#C[C@@H]1[C@@H](c2ccccc2C2=CCCC2)[C@H](CO)N1C(=O)NC1CCCC1, the inhibition was -0.746% (inactive). For CN1C(=O)c2cc(NC(=O)C3CCOCC3)ccc2OC[C@@H]2O[C@H](CC(=O)NCc3ccccc3F)CC[C@H]21, the inhibition was -6.2% (inactive). For Cc1cccc(-c2nc3ccc(C(=O)NCCN4CCN(C)CC4)cc3nc2-c2cccc(C)c2)c1, the inhibition was 68% (active). With CCCNC(=O)N1[C@@H]2CNC[C@H]1C2c1ccc(-c2ccccc2)cc1 (stereo partly drawn) the inhibition was -12.3% (inactive) and 2.3% (inactive). For N#Cc1ccc(-c2ccc([C@@H]3[C@@H](CO)N4C(=O)CNC[C@H]34)cc2)cc1, the inhibition was 14.7% (inactive). For CCN(CC)CCNC(=O)c1ccc(NC(=O)c2c(F)cccc2Cl)cc1, the inhibition was -8.76% (inactive). CN1c2ccc(-c3ccc(C#N)cc3)cc2[C@@H]2[C@@H](CCN2S(=O)(=O)c2cccc(F)c2)[C@@H]1CO was tested, and the inhibition was 8.85% (inactive). In the case of CCS(=O)(=O)N1CCC(N2CCN(c3ccccc3)CC2)CC1, the inhibition was -13% (inactive). For CN(C)CC(=O)Nc1ccc2c(c1)[C@H]1C[C@H](CC(=O)NCc3ccccc3)O[C@@H](CO)[C@H]1O2, the inhibition was -10.3% (inactive). CC(=O)N(C)C[C@@H]1Oc2cc(-c3ccncc3)ccc2S(=O)(=O)N([C@@H](C)CO)C[C@H]1C was tested, and the inhibition was 3.3% (inactive). With COCC#Cc1ccc2c(c1)O[C@@H](CN(C)C(=O)Nc1ccccc1F)[C@H](C)CN([C@H](C)CO)S2(=O)=O the inhibition was 11.1% (inactive). In the case of O=C(C[C@@H]1C[C@@H]2c3cc(NC(=O)Nc4ccccc4F)ccc3O[C@@H]2[C@H](CO)O1)NCCc1ccccc1, the inhibition was 2.98% (inactive). In the case of N#Cc1cccc(-c2ccc(C3[C@@H]4CN(C(=O)C5CCC5)C[C@H]3N4)cc2)c1 (stereo partly drawn), the inhibition was -9.39% (inactive) and 14.7% (inactive). For O=C(C1CCCCC1)N1C[C@@H]2N[C@H](C1)C2c1ccc(-c2cccc(F)c2)cc1 (stereo partly drawn), the inhibition was 61% (active) and 30.9% (inactive). CO[C@@H]1CN(C)C(=O)c2ccc(NC(C)=O)cc2OC[C@@H](C)N(Cc2ccc(-c3ccccn3)cc2)C[C@H]1C was tested, and the inhibition was 20.8% (inactive). In the case of COc1ccccc1C#Cc1cnc2c(c1)C(=O)N([C@@H](C)CO)C[C@@H](C)[C@H](CN(C)C(=O)CN(C)C)O2, the inhibition was 42.2% (inactive). In the case of C=CCNC(=O)[C@H]1[C@@H]2C(=O)O[C@@H](c3ccccc3)[C@@H](c3ccccc3)N2[C@@H](c2ccccc2OCCO)[C@]12C(=O)N(C(=O)OCCOC)c1ccc(C#Cc3ccc(OC)cc3)cc12, the inhibition was -0.136% (inactive). Cc1cccc(NC(=O)NC2(C)CCS(=O)(=O)C2)c1 (stereo not drawn) was tested, and the inhibition was -1.1% (inactive). CN1CCN(CCCNC(=O)c2ccc(/C=C3\Oc4ccccc4N(Cc4ccc(Cl)cc4)C3=O)cc2)CC1 was tested, and the inhibition was 94.8% (active). In the case of CCCNC(=O)C[C@@H]1CC[C@@H]2[C@H](COc3ccc(NC(=O)C4CCOCC4)cc3C(=O)N2C)O1, the inhibition was 8.28% (inactive). With Clc1ccccc1Nc1nc(NCc2cccs2)nc2ccsc12 the inhibition was -19.9% (inactive). For C[C@H](NC(=O)C[C@@H]1C=C[C@H](NC(=O)CN2CCOCC2)[C@H](CO)O1)c1ccccc1, the inhibition was 3.29% (inactive). In the case of CN(C)C(=O)c1cccc(-c2cnc3c(NC=O)cc(-c4ccc(F)cc4)cn23)c1, the inhibition was -55.7% (inactive). With CN(C)CCN1CCN(c2cc(-c3cccc(Cl)c3)nc3ccnn23)CC1 the inhibition was 91.4% (active). For COc1cccc(NC(=O)Nc2ccc3c(c2)OC[C@@H](C)NC[C@@H](C)[C@H](OC)CN(C)C3=O)c1, the inhibition was 84.4% (active). In the case of Cc1ccc2c(c1)C1CN(C)CCC1N2C(=S)Nc1ccc(OC(F)F)cc1 (stereo not drawn), the inhibition was -9.14% (inactive). In the case of CN1CCC[C@@H]1CCO[C@](C)(c1ccccc1)c1ccc(Cl)cc1, the inhibition was 27.4% (inactive). For COc1ccc(NC(=O)Nc2cccc3c2O[C@H](CN(C)C(=O)Nc2ccc(F)cc2)[C@@H](C)CN([C@@H](C)CO)C3=O)cc1, the inhibition was -2.48% (inactive). For N#Cc1cccc(-c2ccc(C3[C@H]4CNC[C@@H]3N4S(=O)(=O)c3ccc(-c4ccccc4)cc3)cc2)c1 (stereo partly drawn), the inhibition was 73.9% (active) and 22.4% (inactive).
